# High-throughput results: PubChem, several laboratories
# CYP2C19 inhib: blocks human cytochrome P450 2C19 | P33261 | CYP2C19 Supersomes, luciferin-H EGE luminescence, 30 min | inhibition, % at 5 µM | 21% of 96,000 active | AID 778;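 active = CYP2C19 inhibition above a set limit at 5 µM in the primary screen, cut at about 50% in these data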
# CYP2C9 inh: blocks human cytochrome P450 2C9 | CYP2C9 Supersomes, luciferin-H conversion, luminescence | inhibition, % at 5 µM | 20% of 96,000 active | AID 777;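 active = blocking of liver enzyme CYP2C9 beyond about 50% at 5 µM, limit read from the data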
# Target sequence (P11712 whole entry, looked up): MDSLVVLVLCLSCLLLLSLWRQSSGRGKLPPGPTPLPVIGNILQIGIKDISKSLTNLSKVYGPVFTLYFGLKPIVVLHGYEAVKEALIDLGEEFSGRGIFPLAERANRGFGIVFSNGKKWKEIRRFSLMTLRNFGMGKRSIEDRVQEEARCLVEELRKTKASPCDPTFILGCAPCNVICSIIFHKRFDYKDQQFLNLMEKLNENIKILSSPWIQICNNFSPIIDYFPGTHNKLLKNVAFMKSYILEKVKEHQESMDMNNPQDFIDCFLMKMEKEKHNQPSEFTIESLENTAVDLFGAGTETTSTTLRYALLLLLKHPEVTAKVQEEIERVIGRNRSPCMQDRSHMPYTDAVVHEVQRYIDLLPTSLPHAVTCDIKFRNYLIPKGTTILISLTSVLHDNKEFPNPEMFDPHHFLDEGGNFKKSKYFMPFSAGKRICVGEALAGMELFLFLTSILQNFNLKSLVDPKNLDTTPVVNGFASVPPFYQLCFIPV
# CYP2C19 act: activators of human cytochrome P450 2C19 | 96,000 tested, under 10 active | recombinant CYP2C19, luciferin-H EGE luminescence; stronger effect = higher value; 0 = fully inhibited enzyme, 1 = untreated enzyme | activation factor at 5 µM;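 active = activation factor of at least 2 at 5 µM in the primary screen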
# Cav3 T inh: inhibitors of human Cav3.2 T-type calcium channel; O95180; Cav3.2-expressing cells, Fluo-4 calcium fluorescence FDSS; stronger effect = lower value; B-score at 10 µM; 4% of 100,000 active; AID 449739;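 active = single-dose well whose peak fluorescence ratio is a statistical outlier from its plate by either plate-standardised score or position-corrected B-score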
# CYP2C9 act: increases human cytochrome P450 2C9 activity; recombinant CYP2C9, luciferin-H conversion, luminescence; stronger effect = higher value; factor 1 = untreated enzyme, 0 = blocked; activation factor at 5 µM; 1.4% of 96,000 active;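 active = activation factor of 2 or more for CYP2C9 at a 5 µM dose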
# Hits are given with their value; n = inactive; x = not tested or not shown. A selection: hits, their analogues and other compounds. The true share with any hit is near 27%.
SMILES,CYP2C19 inhib,CYP2C9 inh,CYP2C19 act,Cav3 T inh,CYP2C9 act
CN(CCNC(=O)CCNC(=O)Cn1ccc2ccccc2c1=O)Cc1ccccc1,n,n,n,n,n
COC(=O)CCCC(=O)N1CCOCCN(C(=O)CCCC(=O)OC)CCOCC1,n,n,n,n,n
Cc1nc2c(Br)cc(Br)cc2cc1O,n,62.2,n,-5.06,n
O=c1c2c(nc3c(-c4cccc5ccccc45)c[nH]n13)CCC2,n,69.3,n,n,n
CCCCNC(=O)CSc1nc2cc3c(cc2c(=O)n1CCCN(CC)CC)OCO3,n,n,n,n,n
CCOC(=O)c1[nH]c2ccc(OC)cc2c1NC(=O)C(C)N1CCSCC1 (stereo unspecified),81,84,n,n,n
CCOc1ccccc1N(C)C(=O)C1CCN(S(=O)(=O)c2cccc3nonc23)CC1,84.9,94.1,n,n,n
CCCCN1C(=O)NC2NC(=O)NC21 (stereo unspecified),x,x,x,n,x
C#CCSc1nnc(-c2c[nH]c3ccccc23)n1C,n,n,n,n,n
CC1(C)CC(=O)C2=C(C1)Nc1[nH]c(=S)[nH]c(=O)c1C2c1ccccc1 (stereo unspecified),n,n,n,n,n
CCN(C(=O)COC(=O)c1cnc(C)cn1)C1CCCCC1,n,n,n,n,n
CN(C)/N=C/C=C1\CC/C(=C\c2ccc(Br)cc2)C1=O,54,n,n,x,n
CC(C)C(=O)Nc1ccc(NC(=O)c2cccnc2)cn1,n,n,n,n,n
Cc1ccc(C(=O)c2ccc(C(F)(F)F)cc2)cc1,n,n,n,n,n
Cc1cc(C)cc(NC(=O)Cn2c(=O)oc3cc(S(=O)(=O)N4CC(C)CC(C)C4)ccc32)c1 (stereo unspecified),n,56,n,-4.3,n
CC1(C)Nc2ccccc2N(CC(=O)N2CCCCC2)C1=O,n,n,n,n,n
Cc1cc(C(=O)Nc2ccccc2C#N)n(-c2ccccc2)n1,n,57.0,n,n,n
Cc1oc(-c2ccc(Cl)cc2)[n+]([O-])c1C,n,n,n,n,n
O=C(C1CCN(S(=O)(=O)c2ccc3ccccc3c2)CC1)N1CCN(c2ncccn2)CC1,70.8,n,n,n,n
CS(=O)(=O)N(CC(=O)N1CCN(c2cccc(Cl)c2)CC1)C1CCCCC1,n,n,n,n,n
CC(C)CC(NC(=O)C(COC(C)(C)C)NC(=O)C(Cc1ccc(O)cc1)NC(=O)C(CO)NC(=O)C(Cc1c[nH]c2ccccc12)NC(=O)C(Cc1cnc[nH]1)NC(=O)C1CCC(=O)N1)C(=O)N[C@@H](CCCN=C(N)N)C(=O)N1CCCC1C(=O)NNC(N)=O (stereo partly specified),x,x,x,n,x
Cc1nn(-c2ccccc2)c2sc(C(=O)NCCN3CCOCC3)cc12,n,n,n,n,n
CCOC(=O)C1=C(C)N=C2SC(CC)C(=O)N2C1c1cccc(F)c1 (stereo unspecified),91,75,n,n,n
O=C(Nc1ccc(Cl)cc1)N1CCC(c2nc(-c3cccs3)no2)CC1,n,n,n,n,n
COc1cccc(SCc2noc(C(=O)NCCN(C)C)c2C(=O)NCCN(C)C)c1,x,x,x,n,x
SMILES,CYP2C19 inhib,CYP2C9 inh,CYP2C19 act,Cav3 T inh,CYP2C9 act
CC1CCC(C(C)C)C(OC(=O)CSc2nc(N)cc(=O)[nH]2)C1 (stereo unspecified),n,n,n,n,n
COc1cccc2[nH]c3c(N4CCC(C)CC4)ncnc3c12,n,n,n,n,n
OC(CNCc1ccccc1)(c1ccc(F)cc1)c1ccc(F)cc1,n,n,n,n,n
CCCOCCOC(=O)c1[nH]c2c(c1C)C(=O)CC(c1cc(OC)ccc1OC)C2 (stereo unspecified),x,x,x,-5.3,x
CCOC(=O)c1cncc(NC(=O)c2ccccc2)c1,n,n,n,n,n
FC(F)Sc1ccc(NC(=S)NCC2CCCCC2)cc1,96,n,n,-5.7,n
COc1ccc(C)cc1NC(=O)CSc1nnc(COc2ccc(Cl)cc2)n1Cc1ccco1,n,n,n,n,n
Cc1c(C(=O)O)sc(=S)n1CCOc1ccccc1,n,n,n,n,n
CCOC(=O)Nc1ccc2c(c1)N(C(=O)OCCN(C)C)c1ccccc1CC2,n,n,n,n,n
CCOC(=O)C1=C(Cc2ccc(F)cc2)C(=O)c2ccccc2C1=O,87,n,n,n,n
O=C(NC(Nc1ncccn1)C(=O)c1ccccc1)c1ccccc1 (stereo unspecified),78,77,n,x,n
C=CCn1c(=O)c2ccccc2n2c(SCC(=O)/C(C#N)=C(\C)N)nnc12,n,n,n,n,n
Cc1cccc(-n2ccnc2SCC(=O)Nc2ccc3c(c2)OCCO3)c1,n,70,n,x,n
COc1ccc(/C=C2\CCc3ccccc3C2=O)cc1Cn1nc(C)cc1C,90.2,53.3,n,-4.27,n
Cc1ccc(NC(=S)NCCO)c(C)c1,n,n,n,n,n
COc1cc(SC)ccc1C(=O)Nc1ccc2c(c1)CCN2S(C)(=O)=O,n,n,n,n,n
CC(C)CCNS(=O)(=O)c1ccc(-c2ccc(S(=O)(=O)NCCC(C)C)cc2)cc1,n,n,n,n,n
CCOC(=O)c1ccc(S(=O)(=O)NC2CCCCCCC2)n1C,53.2,85.3,n,x,n
O=S(=O)(NCCSCc1c(Cl)cccc1Cl)c1ccc2c(c1)OCCO2,x,x,x,n,x
COc1cc(CNCc2ccccn2)ccc1OCc1cccc(Cl)c1,83,n,n,n,n
COc1ccc(NS(=O)(=O)c2ccc3c(c2)n(C)c(=O)n3C)cc1,n,74.1,n,-3.77,n
COc1ccc(CCNc2nc(-c3sc(C)nc3C)cs2)cc1OC,n,n,n,n,n
COCc1[nH]nc2c1C(c1c(F)cccc1Cl)C(C#N)=C(N)O2 (stereo unspecified),57.6,n,n,n,n
COC(=O)C1=CNC=C(C(=O)OC)C1c1ccc(C(=O)OC)cc1,99,95,n,n,n
C=CCOc1ccc(C2c3c(oc4ccccc4c3=O)C(=O)N2CCCN2CCOCC2)cc1 (stereo unspecified),n,54.7,n,n,n
SMILES,CYP2C19 inhib,CYP2C9 inh,CYP2C19 act,Cav3 T inh,CYP2C9 act
COc1ccc(OC)c(-n2c(-c3cnccn3)n[nH]c2=S)c1,n,n,n,n,n
CC(C)NC(=O)c1ccccc1-c1ccccc1,n,n,n,n,n
CCNC(=O)CN(CCc1ccccc1)S(C)(=O)=O,72,n,n,n,n
O=C(Oc1ccc(OC(=O)N2CCCCC2)cc1)c1ccccc1,n,n,n,n,n
O=C(CC1Oc2ccccc2NC1=O)NCc1ccccc1 (stereo unspecified),65.8,n,n,n,2
CC1Cc2nc(SCC(N)=O)n(C)c(=O)c2S1 (stereo unspecified),n,n,n,n,n
CC1(C)Cc2ccccc2C(N)=C1C#N,94,78,n,n,n
CCCCOC(=O)Nc1ccc(N2CCCCC2)cc1,70,52,n,n,n
CCc1ccc(C(=O)N2CCCC2)s1,n,n,n,n,n
